Screening results deposited in PubChem by National Center for Advancing Translational Sciences (NCATS).
Shown are actives, neighbours in structure and some others; about 7.5% of the full set was active somewhere.
Rab9 promoter act: Rab9 promoter activation; Huh7 Rab9 promoter-luciferase reporter, luminescence, 24 h; Potency, µM (doses to about 9.22 µM), inactives show at the highest dose activation, negative = inhibition, actives largely listed as activators; actives 2.8% (n = 320,000); AID 485297; note: % of control where 0% means no effect; nearly all actives have a fitted effect of over 60% in size
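Measured in stably transfected Huh7 cells bearing a Rab9 promoter–luciferase construct: 24 h compound treatment at 37 °C, followed by luminescence detection.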
ELG1 genotoxic: genotoxicity induction in ELG1-luciferase HEK293T cells; HEK293T ELG1-luciferase reporter, luminescence, 16 h; Potency, µM (top dose mostly 46 µM), without a hit: at the highest dose activity change, positive = activation, actives largely listed as activators; actives 1.3% (n = 330,000); AID 504466; note: % of control where 0% means no effect; nearly all actives have a fitted effect of over 60% in size
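HEK293T cells expressing luciferase-tagged ELG1 were treated with compound or DMSO for 16 hr at 37°C. Luciferase activity was then read after 30 min with ONE-Glo at room temperature; rising signal flags genetic stress.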
FLuc modulator: firefly luciferase modulation, counter-screen for miR-21 project | actives 6.9% (n = 360,000) | P08659 | purified FLuc, Km substrates, luminescence inhibition | Potency, µM (series often up to 57.5 µM), for inactives: top-dose activity change, negative = inhibition, hits mostly inhibitors;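 note: plate controls were vehicle for no effect and reference inhibitor for full effect; nearly all actives have a fitted effect of over 55% in size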
Target sequence (P08659 whole entry, looked up): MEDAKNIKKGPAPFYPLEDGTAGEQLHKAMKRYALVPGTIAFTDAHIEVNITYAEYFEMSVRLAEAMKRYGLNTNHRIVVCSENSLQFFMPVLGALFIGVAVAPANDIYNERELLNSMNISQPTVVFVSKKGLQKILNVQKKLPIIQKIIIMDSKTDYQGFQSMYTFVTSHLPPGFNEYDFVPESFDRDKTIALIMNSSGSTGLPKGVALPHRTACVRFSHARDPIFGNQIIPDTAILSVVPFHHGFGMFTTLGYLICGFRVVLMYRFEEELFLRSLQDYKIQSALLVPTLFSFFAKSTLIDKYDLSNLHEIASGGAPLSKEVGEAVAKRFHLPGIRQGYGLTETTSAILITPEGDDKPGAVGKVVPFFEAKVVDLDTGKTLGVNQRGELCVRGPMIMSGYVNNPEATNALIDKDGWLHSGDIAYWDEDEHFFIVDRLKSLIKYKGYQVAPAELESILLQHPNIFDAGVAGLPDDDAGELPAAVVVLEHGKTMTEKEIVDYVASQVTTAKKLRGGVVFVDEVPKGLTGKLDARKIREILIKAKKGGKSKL
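Purified P. pyralis luciferase (10nM final) with 10uM D-luciferin and 10uM ATP (Km levels) in 50mM Tris acetate pH 7.5, 10mM Mg acetate, 0.01% Tween-20, 0.05% BSA; qHTS 6-point titration, ~60 µM downward; luminescence read.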
Luc counter: Kinase-Glo luciferase inhibition (counter-screen); Q27757; AID 1379; Potency, µM (highest dose often 38.3 µM), without a hit: top-dose activity change, negative = inhibition, most hits filed as inhibitors; actives 0.28% (n = 200,000); Kinase-Glo luciferase, ATP luminescence, 8 min; note: % is set by controls: 0 for no effect and ±100 for the full control effect; nearly all actives have a fitted effect of over 60% in size
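Inhibition of Kinase-Glo luciferase light generation was assessed at 10 uM ATP in pH 7.2 imidazole buffer, with luminescence measured after eight minutes at ambient temperature.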
SMN2 splice enh: enhancers of SMN2 splice variant expression; HEK293 SMN2-luciferase splicing reporter, luminescence, 30-36 h; Potency, µM (titrated, usually from 46.1 µM), for inactives: at the top dose activity change, positive = activation, actives largely listed as activators; actives 2.8% (n = 210,000); AID 1458; note: % of control where 0% means no effect; nearly all actives have a fitted effect of over 55% in size
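HEK293 cells carry an SMN2 minigene-luciferase reporter in which exon 7 inclusion puts luciferase in frame. Cells were seeded at 2000 cells/well, attached for 10-12 hours, then exposed to compounds for 30-36 hours at 37C before ONE-Glo luminescence.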
NPC1 promoter act: activators of NPC1 promoter | actives 2.4% (n = 320,000) | AID 485313 | Potency, µM (series often up to 9.22 µM), for the others: at the top dose activation, actives largely listed as activators | Huh7 NPC1 promoter luciferase reporter, 24 h; note: % of control where 0% means no effect; nearly all actives have a fitted effect of over 60% in size
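Huh7 cells stably carrying NPC1 promoter–luciferase, plated in Opti-MEM with 10% FBS for 2 h, were exposed to compound in DMSO for 24 h at 37 °C; luciferase reagent was added for 10 min and luminescence read.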
Numbers without * were called inactive; ? = inconclusive; . = no result shown; [ ] = remark or other dose. Calls come from the whole dose curve; as a rule, active = well fitted curve in the direction sought with a large enough effect; inconclusive = small, poorly fitted or top-dose-only effect, or another doubt; inactive = no such curve, though single readings can be large; an effect the other way counts as inactive or inconclusive. Potency is the fitted concentration of half-maximal effect.

SMILES	Rab9 promoter act	ELG1 genotoxic	FLuc modulator	Luc counter	SMN2 splice enh	NPC1 promoter act
O=C(CN1CCCC1=O)Nc1ccccc1	-3%	3%	2%	4%	7%	-1%
COc1ccc(CN2C(=O)NC(=O)/C(=C/c3ccc([N+](=O)[O-])o3)C2=O)cc1	0%	5%	19µM*	-14%	-23%	-5%
O=C(Cl)C(Cl)(Cl)Cl	.	.	.	.	13%	.
O=C(O)CNC(=O)c1ccc([As](=O)(O)O)cc1	.	.	.	-4%[7.66 µM]	-12%[9.22 µM]	.
O=c1oc2ccccc2n1CCCOc1ccccc1	?	18µM*	19µM*	5%	11µM*	29%
O=C(O)C(Oc1nc(=S)[nH]c(=S)[nH]1)(c1ccc(Cl)cc1)c1ccc(Cl)cc1	.	.	.	-1%[7.66 µM]	1%[9.22 µM]	.
O=c1oc2ccccc2c(O)c1C(c1ccc([N+](=O)[O-])cc1)c1c(O)c2ccccc2oc1=O	2%	-10%	19µM*	0%	-10%	-4%
CN1C(=O)/C(=C/c2ccc(N3CCCCCC3)o2)C(=O)NC1=S	1.4µM*	21µM*	4.8µM*	-16%	11µM*	2.2µM*
Cc1ccc(/C=C2/C(=O)NC(=O)N(Cc3ccc(F)cc3)C2=O)o1	0%	13%	-17%	.	.	0%
O=C1NC(=O)C(=Cc2ccc(-c3ccc(S(=O)(=O)N4CCOCC4)cc3)o2)C(=O)N1	2%	11%	?	.	.	-1%
Clc1ccccc1Nc1ncnc(-n2cccc2)n1	3.5µM*	?	7.6µM*	-4%	?	2.8µM*
CCOC(=O)c1ccccc1N	.	0%	.	.	-7%	.
CN(C)c1ccc(/C=C/C=C2/C(=O)NC(=O)N(c3ccccc3)C2=O)cc1	-3%	-5%	4.3µM*	14µM*	.	1%
COc1cccc2c1C(=O)c1c(O)c3c(c(O)c1C2=O)C[C@](O)(/C(C)=N\O)C[C@@H]3O[C@H]1C[C@H](N)[C@@H](O)[C@H](C)O1	.	.	.	-5%[7.66 µM]	-27%[9.22 µM]	.
CN1CC=C(/C=C/c2ccc(-c3ccccc3)cc2)CC1	?	?	4.3µM*	.	.	3.2µM*
Cc1ccc(Cn2nc(C(=O)Nc3ccc(Br)cc3)cc2C)cc1	-11%	21µM*	9.5µM*	.	.	-13%
ClC(Cl)C(Cl)Cl	.	.	.	.	6%	.
Cc1ccsc1/C=C1\C(=O)NC(=S)N(C)C1=O	-5%	?	15µM*	.	.	0%
COc1cccc(-n2nc(C(=O)N3CCC4(CC3)OCCO4)c3ccccc3c2=O)c1	-3%	-6%	-1%	6%	12%	0%
O=C(Nc1ccccc1)c1cccn(Cc2ccccc2)c1=O	4µM*	?	24µM*	1%	-46%	16%
O=C1NC(=O)N(Cc2ccc(F)cc2)C(=O)/C1=C/c1cccs1	2%	?	?	0%	-21%	-4%
CCC12CCN(C)CC1Oc1c(C)cccc12 (stereo not drawn)	.	.	-2%	.	.	.
O=C(O)CCC(=O)NCCC1=c2ccccc2=N/C1=C\c1c(O)n(Cc2ccc(F)cc2)c(=S)[nH]c1=O	-4%	5%	11µM*	.	.	-5%
O=C(Oc1ccc2ccccc2c1Cl)N1CCCC1	2µM*	2.1µM*	12µM*	-3%	13µM*	2.8µM*
[Cl][Pd][Cl].[S-]C1=C2N=CN[C-]2[NH+]=C[N-]1.[S-]c1ncnc2[nH]cnc12	.	.	.	-1%[7.66 µM]	-6%[9.22 µM]	.
SMILES	Rab9 promoter act	ELG1 genotoxic	FLuc modulator	Luc counter	SMN2 splice enh	NPC1 promoter act
O=C(/C=C/c1c[nH]c2ccccc12)c1c(O)n(CCc2ccccc2)c(=O)[nH]c1=O	-3%	0%	13µM*	.	.	-1%
O=C(O)c1cccc([As]=[As]c2cccc(C(=O)O)c2)c1 (stereo not drawn)	.	.	.	-1%[7.66 µM]	-11%[9.22 µM]	.
COc1ccccc1N=Cc1c(O)n(C)c(=O)n(C)c1=O	12%	17%	7.6µM*	?	-13%	5%
Nn1cnnc1	.	.	.	.	0%	.
Cc1ccccc1-n1c(C)cc(/C=C2/C(=O)NC(=O)N(Cc3ccco3)C2=O)c1C	-1%	5%	19µM*	0%	4%	-2%
COc1cc(C(C)=O)ccc1OCc1cc(C(=O)N(C)CCC2CCCCO2)no1 (stereo not drawn)	1.6µM*	?	6.7µM*	.	.	2.2µM*
